Screening data: PubChem BioAssay, Center for Chemical Genomics, University of Michigan
Dicer inh – blocks human Dicer maturation of pre-miR-21. Q9UPY3. cat-ELCCA pre-miR-21 Dicer processing, chemiluminescence; stronger effect = higher value. AID 1347074. 6% of 47,000 active. z-score at 25 µM; in the data active = z-score above about 3, passing the limit was not always enough;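 note: plate controls were vehicle for no effect and no enzyme for full effect; higher signal means more uncleaved substrate so more Dicer inhibition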
* = called active by the depositor. Many of the other results were omitted from the sample, so hits are more common in it than they were.

SMILES	Dicer inh
CCOC(=O)c1ccc2c(c1)[C@@H]1C=CC[C@@H]1[C@H](c1cccc(OC)c1OC)N2	0.9
CC(C)Cc1ccc(C(C)C(=O)NNC(=O)c2ccccc2C(F)(F)F)cc1 (configuration not stated)	1.5
CN(C)c1ccc(NC(=O)c2cccs2)cc1	3.2*
CC(=O)c1ccc(Oc2ccc([N+](=O)[O-])c(Oc3ccc(C(C)=O)cc3)n2)cc1	-0.83
Cc1noc(C)c1-c1nc(CSc2n[nH]c(=O)n2Cc2ccco2)no1	6.6
COc1ccccc1-n1cnc2cc(Nc3nnc(C)c4ccccc34)ccc21	-0.27
O=C(NCc1ccccc1)C1CCC(C(=O)NCc2ccccc2)N1 (configuration not stated)	-0.39
CCNC(=O)c1c(C)nc2ccccn12	0
CCOc1cc(C)c(Cl)cc1S(=O)(=O)n1cnc(C)c1	-0.76
Cc1cccc(NC(c2cccnc2)c2ccc3cccnc3c2O)c1 (configuration not stated)	-0.49
CC(=O)N(C1=NCCC(=O)S1)c1ccc(Cl)cc1	-2.5
O=C(CN1C2=NCCN2c2ccccc21)c1ccc(Cl)cc1	0
O=C1/C(=C\c2ccccc2)SC(=S)N1c1cccc(Br)c1	4*
NC(=O)c1cc([N+](=O)[O-])cc2c1-c1ccc([N+](=O)[O-])cc1/C2=N\O	0.67
C=C(C)CC1C(=O)N(S(=O)(=O)c2ccccc2Cl)N=C1C (configuration not stated)	1.3
O=C(O)C(Cc1ccccc1)N1C(=O)C2CCCCC2C1=O (configuration not stated)	1.7
CN1C(=S)NNC(=O)c2cc(Cl)ccc21	-0.13
COC(=O)CSCC(=O)Nc1ncc2c(n1)CC(C)(C)CC2=O	-0.23
Cc1ccc(C(C)C)c(OCCN2C(=O)C(=O)c3cccc(C)c32)c1	2.7
Cc1ccccc1Cn1c(SCc2nn[nH]n2)nc2c1c(=O)n(C)c(=O)n2C	3.5*
COc1ccc(C2CC(=O)C3=C(C2)NC(C)=C(C#N)C3c2ccc(F)cc2)cc1 (configuration not stated)	4.5*
CC1(C)CC(=O)C2=C(C1)Nc1ccccc1NC2c1cccc(Br)c1 (configuration not stated)	3.5*
CNC(=O)n1nccc1-c1sc2ccccc2c1C	-3.8
CCOC(=O)C1=C(C)NC2=C(C(=O)CC(c3ccc(Cl)cc3)C2)C1c1ccc(O)c(OCC)c1 (configuration not stated)	2.1
CN(C)CCCN1C(=O)C(=O)/C(=C(\O)c2ccccc2)C12C(=O)N(C)c1ccccc12 (configuration not stated)	1.8
SMILES	Dicer inh
CN(C)Cc1ccc(O)c(CN(C)C)n1	-1.7
COc1ccc(S(=O)(=O)N2CCSC2c2ccccc2)cc1 (configuration not stated)	2.1
Cc1[nH]c2ccccc2c1C1(O)C(=O)N(Cc2ccc(Cl)cc2)c2ccccc21 (configuration not stated)	1.5
O=C(O)c1nnn(Cc2ccccc2)c1C(=O)O	-1.4
CCc1ccn2cc(-c3ccc(C)cc3)nc2c1	1.6
Cc1ccc(-n2cnc3cc(NCc4ccncc4)ccc32)cc1	13
Cn1c(C(=O)N/N=C/c2ccccc2Cl)cnc1SCc1ccc(Cl)cc1	0.03
Cc1ccc(C2N3CC4(C)CN2CC(C)(C3)C4)cc1 (configuration not stated)	3*
CC1(C)CC(=O)C=C(SCc2ccc(Cl)cc2)S1	4*
ONC(=Nc1cc(Cl)cc(Cl)c1)c1ccccc1	3*
Cc1nc(N)sc1-c1csc(Nc2ccc(Br)cc2)n1	-1.6
Cc1ccc(O)c(-c2ccnc3cc(-c4ccccc4)nn23)c1	1.1
CCOc1cc(C2Nc3c(C)cccc3-c3cc(C)nn32)ccc1O (configuration not stated)	3.6*
Cc1ccc2oc(=O)n(CCC(=O)O)c2c1	2.6
O=C(O)/C=C/NNC(=O)c1ccc([N+](=O)[O-])cc1	-0.14
NC(=S)c1ccc(-n2cncn2)nc1	-0.5
COc1ccc(CNCc2ccc(OC)c(OC)c2)cc1C	0.23
COc1ccc(N2C(=O)C3ON(c4ccccc4)C(c4ccccc4O)C3(C)C2=O)cc1 (configuration not stated)	4*
O=C1CCC(=O)N1CNc1ccc(F)cc1F	4.6*
CC(=O)OC(C(=O)O)C(OC(C)=O)C(=O)Nc1ccc(Cl)cc1 (configuration not stated)	3.1*
CCN(Cc1c(C(=O)O)nnn1-c1nonc1N)c1ccccc1	2.6
CCCc1nnc(N2C(=O)c3oc4ccc(F)cc4c(=O)c3C2c2ccccc2F)s1 (configuration not stated)	-0.9
O=C(CC1(O)C(=O)Nc2ccccc21)c1cccc2ccccc12 (configuration not stated)	5.2*
Fc1cccc(Cl)c1Cn1nnc(-c2ccccc2C(F)(F)F)n1	3.1*
CCCCOC(=O)C1=C(C)NC2=C(C(=O)CCC2)C1c1ccc(OCCC)c(OC)c1 (configuration not stated)	0.29
SMILES	Dicer inh
Cc1ccc(O)c(C2=NN3C(C2)c2cc(Cl)ccc2OC3c2cccnc2)c1 (configuration not stated)	-0.6
CN(C)c1oc(-c2ccc(Cl)cc2)nc1C#N	-1.7
Cc1cc(C)c2c3c(sc2n1)C(c1ccc(F)c(F)c1)C(C#N)=C(N)O3 (configuration not stated)	-1.2
COc1cc(CNCc2cccnc2)cc(Cl)c1OCc1cccs1	-0.35
O=C1CC(N2CCN(c3ccccc3O)CC2)C(=O)N1c1ccccc1F (configuration not stated)	2.3
CCCc1n(CC(O)COc2ccc(F)cc2)c2ccccc2[n+]1C (configuration not stated)	3.7*
CCOC(=O)c1nn(-c2ccccc2Cl)cc(Sc2nnc(C(F)(F)F)n2C)c1=O	-0.31
Cc1cc(C)nc(N2CCC(NC3CC(=O)N(c4ccc(F)cc4)C3=O)CC2)n1 (configuration not stated)	0.35
COC(=O)c1cc(Cl)ccc1Oc1ccc([N+](=O)[O-])c(Oc2ccc(Cl)cc2C(=O)OC)n1	-0.75
Clc1cccc(CN2CCN(Cc3ccco3)CC2)c1	-0.29
COc1ccc(N2C(=O)C3C4C=CC(CC4)C3C2=O)cc1 (configuration not stated)	1
CCOc1ccccc1CNc1nc2ccccc2n1CCN(CC)CC	5.3*
CCOc1cc(C2C(C(=O)OCCc3ccccc3)=C(C)NC3=C2C(=O)CCC3)cc(Cl)c1O (configuration not stated)	1.1
Cc1cc(C)c2c(N)c(-c3n[nH]c(=S)n3Cc3ccccc3)sc2n1	-2
CCCCC1(O)CC(c2ccc(OC)cc2)NC(c2ccc(OC)cc2)C1C (configuration not stated)	3.2*
O=C(COc1ccc(Cl)cc1)N1CCN(Cc2ccc3c(c2)OCO3)CC1	0.41
CC1=C(C(=O)OC(C)C)C(c2cccc(Cl)c2)n2c(nc3ccccc32)N1 (configuration not stated)	0.08
COc1cccc2c1OC(CCSC)N1N=C(c3cc(C)ccc3O)CC21 (configuration not stated)	-0.7
O=c1c2ccccc2nc(/C=C/c2ccc(O)cc2)n1Cc1ccccc1	-1.2
CC(C)(C)C(=O)CSC1=NNC(c2ccccn2)S1 (configuration not stated)	-2
CC(C)(C)NNC(=S)Nc1cccc(F)c1	-0.44
O=C1CC(Nc2ccc(Oc3ccccc3)cc2)C(=O)N1c1ccc(F)cc1 (configuration not stated)	0.96
O=C(c1ccncc1)N(c1ccc2oc(=O)sc2c1)S(=O)(=O)c1ccc(Br)cc1	2.1
CCSC1=N/C(=C\c2ccc(OC(C)=O)c(Br)c2)C(=O)S1	0.77
CCOC(=O)Nc1cc(C(=O)OC)ccc1C(=O)OC	2.1
SMILES	Dicer inh
CC1=C(C(=O)Nc2ccc(Br)cn2)C(c2ccc(C)cc2)C2=C(CC(C)(C)CC2=O)N1 (configuration not stated)	-0.43
Cc1ccn2c(-c3csc(Nc4ccc(S(=O)(=O)Nc5cc(C)on5)cc4)n3)c(C)nc2c1	2.7
COc1cccc(C2C(C(=O)OC(C)C)=C(C)N=C3SCCC(=O)N32)c1 (configuration not stated)	-1.4
CN(C)C(=O)N1CCN(C(=O)c2ccco2)CC1	3.1*
Nc1nc2c(c(=O)[nH]1)C(c1ccc(F)cc1)CC(=O)N2 (configuration not stated)	1.7
COC(=O)c1cn(C(=O)COc2ccc(Cl)cc2)c2ccccc12	0.02
